Pf growth 48h = Primary qHTS for delayed death inhibitors of the malarial parasite plastid, 48 hour incubation; P. falciparum luciferase growth in erythrocytes, 48 h; Potency, µM (series often up to 28.7 µM), hits mostly inhibitors; actives 5.9% (n = 310,000)
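Parasite viability was followed by luminescence of a genomically integrated firefly luciferase. Cultures held 0.1% parasitemia at 2% hematocrit (final), incubated under 5% CO2 at 37 C.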
Cycloheximide cs = Cycloheximide Counterscreen for Small Molecule Inhibitors of Shiga Toxin. cell reporter, cycloheximide protein synthesis inhibition counterscreen. actives 12% (n = 300,000). max response, %. AID 2314, 2010; in the data active means max response mostly above about 13%, no sharp cut-off; inactive means mostly below about 14%; further: read at 38.3 µM for the half of the compounds with a filed dose
Shiga inhibitor = A qHTS for Small Molecule Inhibitors of Shiga Toxin. AID 2315, 2010. Vero cells, Shiga toxin protein synthesis inhibition reporter. inhibition, % at 38.7 µM. actives 9.2% (n = 290,000); in the data active means inhibition mostly above about 28%, no sharp cut-off; inactive means mostly below about 43%
Pf growth 96h = Primary qHTS for delayed death inhibitors of the malarial parasite plastid, 96 hour incubation; P. falciparum luciferase reporter growth, 96 h; Potency, µM (series often up to 28.7 µM), usual class: inhibitors; actives 6.9% (n = 320,000); AID 504834, 2011
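Compounds incubated with erythrocytes infected by luciferase-expressing P. falciparum (2% hematocrit, 0.05% parasitemia final) for 96 hours, 37 C in 5% CO2. Growth inhibition scored as decreased luciferase luminescence.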
LmPK inhibitor = qHTS Assay for Inhibitors of Leishmania Mexicana Pyruvate Kinase (LmPK) | AID 1721, 2009 | Potency, µM (series often up to 57.5 µM), hits mostly inhibitors | actives 0.37% (n = 290,000) | purified LmPK, Kinase-Glo ATP luminescence, 1 h | Q27686
Target sequence (Q27686 whole entry, looked up): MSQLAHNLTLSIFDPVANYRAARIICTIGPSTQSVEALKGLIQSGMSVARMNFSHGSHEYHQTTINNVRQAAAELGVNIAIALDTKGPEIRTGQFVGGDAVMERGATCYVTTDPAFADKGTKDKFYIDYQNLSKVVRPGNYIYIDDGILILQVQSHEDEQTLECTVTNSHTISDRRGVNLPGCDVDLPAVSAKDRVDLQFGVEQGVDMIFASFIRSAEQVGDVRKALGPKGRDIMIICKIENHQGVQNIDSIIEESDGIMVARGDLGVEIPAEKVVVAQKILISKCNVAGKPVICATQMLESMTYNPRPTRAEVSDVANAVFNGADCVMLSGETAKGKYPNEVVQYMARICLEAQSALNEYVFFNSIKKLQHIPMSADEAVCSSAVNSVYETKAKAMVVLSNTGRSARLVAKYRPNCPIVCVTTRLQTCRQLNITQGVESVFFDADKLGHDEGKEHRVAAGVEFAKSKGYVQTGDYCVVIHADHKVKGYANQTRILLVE
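Kinase-Glo luminescence read after 1 h RT reaction of 0.1 nM LmPK with 0.5 mM PEP and 0.1 mM ADP. Activity scaled between uninhibited and enzyme-free controls.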
Of the large screens only hits and unclear results are named; the others gave an inactive call. A selection: hits, their analogues and other compounds. The true share with any hit is near 22%. Unless noted, the call rests on the fitted dose curve; in most records, active means well fitted inhibition curve with a large enough effect; inconclusive means small, poorly fitted or top-dose-only effect, or another doubt; inactive means no such curve, though single readings can be large or run the other way.

COc1ccccc1N1C(=O)c2ccc(C(=O)Nc3nccs3)cc2C1=O	none
CCc1cc2cc(OC)ccc2nc1SCC(=O)NNC(=O)c1ccco1	none
CCOc1ccc(C(=O)NCc2ccco2)cc1	Cycloheximide cs 41, Shiga inhibitor 63 (no result: Pf growth 48h)
COc1cc(/C=N/N2CCN(c3ccccc3OC)CC2)ccc1O	Cycloheximide cs 26, Shiga inhibitor active
CCOC(=O)Nc1c2ccccc2nc2ccccc12	Pf growth 48h 15µM, Pf growth 96h 10µM
Clc1nc2ccccc2cc1/C=N/Nc1nc2ccccc2[nH]1	Pf growth 48h 0.52µM, Cycloheximide cs 41, Pf growth 96h inconclusive
O=C(NCC1CCCO1)C(=O)NCC1CCCN1S(=O)(=O)c1ccccc1 (configuration not stated)	none (no result: Cycloheximide cs, Shiga inhibitor, LmPK inhibitor)
Cc1ccc(S(=O)(=O)Nc2ccc(S(=O)(=O)Nc3cc(C)nc(C)n3)cc2)cc1	none
Cc1ccnc(N=Cc2nc(-c3ccccc3Br)oc2O)c1	Cycloheximide cs 27, Shiga inhibitor 118
COc1ccc(-n2c(COc3cccc(C)c3)nnc2SCC(=O)NCc2ccco2)cc1	Pf growth 48h inconclusive, Cycloheximide cs 30, Shiga inhibitor 35
CCC(=NCc1ccco1)c1c(C(F)(F)F)[nH]n(-c2nc3ccccc3s2)c1=O	Cycloheximide cs 45.4, Shiga inhibitor 52.0 (no result: Pf growth 48h)
C#CCCC(=O)c1ccccc1/C=[N+](\[O-])c1ccccc1	Pf growth 48h 1.2µM, Pf growth 96h inconclusive (no result: Cycloheximide cs, Shiga inhibitor, LmPK inhibitor)
Cc1ccc(Nc2c(-c3ccc(N(C)C)cc3)nc3ncccn23)cc1	Pf growth 48h inconclusive, Pf growth 96h inconclusive
CCOc1ccc2[nH]c3c(N4CCN(c5ccccn5)CC4)ncnc3c2c1	Pf growth 48h inconclusive
Cc1ccc(C(=O)N(C)c2ccc(OCC(=O)N3c4ccc(C)cc4C4CN(C)CCC43)cc2)cc1 (configuration not stated)	Pf growth 48h inconclusive, Cycloheximide cs 37, Pf growth 96h inconclusive
Cc1c(NC(=O)CSC(=S)N2CCCC2)c(=O)n(-c2ccccc2)n1C	Pf growth 96h inconclusive (no result: Cycloheximide cs, Shiga inhibitor, LmPK inhibitor)
Cc1ccc(NC(=O)c2ccc3c(c2)C(=O)N(Cc2cccnc2)C3=O)c(C)c1	Pf growth 96h inconclusive
O=C(Oc1coc(CSc2ncccn2)cc1=O)c1ccccc1[N+](=O)[O-]	none
Cc1nc(N(C)Cc2ccccc2)c2nnn(Cc3ccccc3)c2n1	none (no result: Pf growth 48h)
COc1ccc(NC(=O)COc2cccnc2[N+](=O)[O-])cc1OC	none
CCOc1ccc(NC(=O)Nc2ccccc2SC)cc1	Cycloheximide cs 33, Shiga inhibitor 66, LmPK inhibitor 7.9µM
O=C(Nc1ccc(N2CCN(C(=O)c3cccs3)CC2)cc1)c1ccc(F)cc1	Pf growth 48h inconclusive
COC(=O)c1ccc(/C=N/NC(=O)c2ccc3nc[nH]c3c2)cc1	none
COc1ccc(CNc2cccc(F)c2)cc1Br	none (no result: Pf growth 48h)
Cc1onc(-c2c(Cl)cccc2Cl)c1C(=O)Nc1nc(C(C)(C)C)cs1	Pf growth 48h inconclusive, Pf growth 96h 10µM
Cc1ccc([N+](=O)[O-])cc1S(=O)(=O)n1ccnc1C	Pf growth 48h 5.22µM
c1ccc2nc3ccccc3cc2c1	Cycloheximide cs 40, Shiga inhibitor 47 (no result: Pf growth 48h, Pf growth 96h, LmPK inhibitor)
CC(=O)c1c(C)[nH]c(C(=O)Nc2nc(-c3ccc(Cl)cc3)cs2)c1C	Pf growth 48h inconclusive, Pf growth 96h inconclusive
COC(=O)C1=C(c2ccc(Cl)c(C(F)(F)F)c2)C[C@@H]2CC[C@H]1N2C(=O)NCCOc1ccccc1	Pf growth 48h 12µM, Pf growth 96h 4.7µM (no result: Cycloheximide cs, Shiga inhibitor, LmPK inhibitor)
COc1ccc(C(C)(C)NC(=O)C2CCC(=O)N(C3CCCC3)C2)cc1OC (configuration not stated)	Pf growth 96h inconclusive
CCCN(c1ccccc1F)S(=O)(=O)c1cc(-c2cc(C)no2)ccc1OC	Pf growth 48h inconclusive, Pf growth 96h 15µM
CCC1CN(S(=O)(=O)c2cc(-c3cc(C)no3)ccc2OC)c2cc(C)ccc2O1 (configuration not stated)	Pf growth 48h 10µM, Pf growth 96h inconclusive
COc1ccc(OC)c(NC(=O)CCCCCn2nnc3ccccc3c2=O)c1	none
CCOc1ccc2[nH]c3c(NCCC(C)C)ncnc3c2c1	Pf growth 48h inconclusive, Cycloheximide cs 14, Pf growth 96h inconclusive
COc1ccc(CCNC(=O)CN(c2cc(OC)ccc2OC)S(=O)(=O)c2ccccc2)cc1	Pf growth 48h 9.3µM
COC(=O)C1=C(c2ccc(OC(F)(F)F)cc2)C[C@@H]2CC[C@H]1N2C(=O)NC(C)C	Pf growth 48h inconclusive (no result: Cycloheximide cs, Shiga inhibitor, LmPK inhibitor)
S=C(Nc1ccccn1)Nc1ccccc1Cl	Cycloheximide cs 35, Shiga inhibitor 72
Cc1cc(S(=O)(=O)NCc2ccncc2)c(C)cc1Br	Pf growth 96h inconclusive
CC(C)C(NC(=O)c1ccccc1)C(=O)OCC(=O)N1CCCCC1 (configuration not stated)	none (no result: Cycloheximide cs, Shiga inhibitor, LmPK inhibitor)
Cc1ccc(NC(=O)c2c(Cl)nc3ccccn23)cc1	Cycloheximide cs 37, Shiga inhibitor 114
Cc1ccc(C(=O)Nc2nc(C)c(C(=O)Nc3ccc4c(c3)CCC4)s2)cc1	Cycloheximide cs 45, Shiga inhibitor 48
COc1ccc(C(=O)NNC(=O)CN2CCC(n3nnc4cc(F)ccc43)CC2)cc1	none
CCOc1ccc(NC(=O)CN(C)C(=O)c2c(-c3c(F)cccc3Cl)noc2C)cc1OCC	Pf growth 48h inconclusive, Pf growth 96h 1µM (no result: Cycloheximide cs, Shiga inhibitor, LmPK inhibitor)
O=C(NCc1ccco1)c1ccc2c(c1)C(=O)N(Cc1ccccc1)C2=O	none
CC(=NCc1ccco1)c1c(C)[nH]n(-c2nc3ccccc3s2)c1=O	Cycloheximide cs 47.7, Shiga inhibitor 55.9, Pf growth 96h inconclusive
Cc1cccc(C)c1NC(=O)C(c1ccc([N+](=O)[O-])cc1)N(C)C(=O)c1ccccn1 (configuration not stated)	none
CCN(CC)S(=O)(=O)c1ccc(C(=O)NNC(=O)c2cccs2)cc1	Pf growth 96h 0.15µM
CCc1ccc(-c2cc(C(F)(F)F)n3nc(C(=O)Nc4c(C)nn(Cc5ccc(F)cc5)c4C)cc3n2)s1	Pf growth 48h inconclusive
C/C(CC(=O)Nc1cccnc1)=N\NC(=O)C(=O)Nc1cccc(C)c1	none
O=C(NCc1ccccc1)Nc1cccn(Cc2ccccc2)c1=O	none
Cc1nc2ccccn2c1C(=O)Nc1ccc2c(c1)OCCO2	Cycloheximide cs 45, Shiga inhibitor 112
Cc1onc(-c2c(F)cccc2Cl)c1-c1nnc(-c2ccc(C(F)(F)F)cc2)o1	Pf growth 48h 8.3µM, Pf growth 96h 8.3µM
O=S(=O)(Nc1ccc(-n2cnnn2)cc1)c1ccc(F)c(F)c1F	none
COc1ccc(-c2nc(NC(=O)c3[nH]c(C)c(C(C)=O)c3C)sc2C)cc1	Shiga inhibitor 68.2, Pf growth 96h inconclusive
Cc1cc(OCC(=O)NCCCN2CCOCC2)c2c(C)c(C)c(=O)oc2c1	Pf growth 96h inconclusive
COc1cc(OC)cc(C(=O)NNC(=S)Nc2ccc(S(N)(=O)=O)cc2)c1	none
O=C(CN1C(=O)NC2(CCOc3ccccc32)C1=O)c1ccc(Br)cc1 (configuration not stated)	Pf growth 96h inconclusive
Cc1cc(Cl)c2oc(C(=O)N3CCN(C(=O)c4ccco4)CC3)c(C)c2c1	Pf growth 48h inconclusive, Cycloheximide cs 38, Shiga inhibitor 65
